Screening data from PubChem.
LGR2 antag – inhibitors of bursicon-induced Drosophila LGR2 receptor cAMP signaling; HEK293 LGR2, CRE-luciferase, bursicon-stimulated, 4 h; inhibition, % at 9.99 µM; actives 0.35% (n = 380,000);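 active = drop in luminescence signal, shown as inhibition above about 50% in the replicate tests, limit read from the data, passing the limit was not always enough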;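 note: agonist challenge used bursicon conditioned medium at about half maximal strength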
HIF-2a block – inhibitors of HIF-2a; 786-0 RCC cells HIF-2a reporter, luciferase luminescence, overnight; inhibition, % at 18.8 µM; actives 0.72% (n = 360,000);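 active = inhibition of the luminescence signal of 40% or more relative to plate controls, in a single-dose primary screen at 18.75 µM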
KKLEB tox – reduces viability of KKLEB cystic fibrosis airway cells; AID 602141; actives 0.36% (n = 360,000); KKLEB CF airway cells viability, ATPlite luminescence, overnight; hits give low values; cells stimulated with P. aeruginosa culture filtrate; activity change (cytotoxicity), % at 5 µM;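 active = corrected activity change at or below -50% at 5 µM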
TWEAK-Fn14 inh – inhibitors of TWEAK-Fn14 interaction signaling; TWEAK-stimulated Fn14 reporter cells, luciferase luminescence, 8 h; inhibition, % at 10 µM; actives 2% (n = 360,000); AID 1159606; in the data active = inhibition above about 50%
CF NFkB inh – blocks PAF-induced NF-kB reporter in cystic fibrosis cells | KKLEB NF-kB-GFP reporter, GFP fluorescence overnight | inhibition, % at 5 µM | actives 0.86% (n = 360,000) | AID 588850;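 active = at least 50% inhibition at 5 µM, scaled per plate between neutral and stimulator controls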;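 note: PAF is a Pseudomonas aeruginosa culture filtrate used as stimulus; plate controls were PAF-stimulated DMSO wells for no effect and unstimulated DMSO wells for full effect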
hiPSC survival – enhancers of human iPSC single-cell survival; hiPSC single-cell survival, ATPlite luminescence; 100% = ROCK inhibitor wells, 0% = DMSO; survival enhancement, % at 20 µM; actives 0.044% (n = 360,000); AID 602274; in the data active = survival enhancement above about 18%;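 note: cells exposed to compounds for 16 hours before the ATP read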
An asterisk follows results filed as active; · = no result given. An excerpt weighted towards active compounds, which were near 2.3% of everything screened.

SMILES | LGR2 antag | HIF-2a block | KKLEB tox | TWEAK-Fn14 inh | CF NFkB inh | hiPSC survival
COc1ccc(Nc2ncnc3c2c(C)c(C)n3CCCN(C)C)cc1 | 20.5 | -50.6 | 5.1 | 58.7* | -5.8 | -0.7
C=CCNC(=S)Nc1cc(S(=O)(=O)N2CCOCC2)ccc1-n1cncn1 | 13.1 | 9.1 | 7.3 | 0.6 | -2.0 | -2.1
N/C(=N\OC(=O)c1ccc(Br)o1)c1ccccn1 | 73.9* | -134.5 | 5.7 | 60.4* | -29.6 | -0.8
C[C@H]1CN([C@@H](C)CO)S(=O)(=O)c2ccc(C3=CCCCC3)cc2O[C@H]1CN(C)C(=O)CN(C)C | 35.7 | · | · | · | · | ·
CCCCN(C)C(=O)c1ccc(Nc2nc(C(N)CCc3ccccc3)cs2)nc1 (configuration not stated) | 24.8 | -14.3 | 2.0 | -28.3 | -12.2 | -1.9
Cc1ccsc1/C=N/Nc1cccc(C(=O)O)c1 | 87.6* | 85.5* | 6.2 | 31.7 | -23.8 | -1.2
O=C(Nc1nc(-c2cccs2)cs1)c1ccc(S(=O)(=O)N2CCCCC2)cc1 | 12.1 | -6.7 | 1.3 | 59.3* | -8.1 | 0.4
COc1cc(C(=O)NCCOc2cc(C)ccc2C(C)C)cc(OC)c1OC | 6.8 | 13.1 | -10.3 | 61.8* | -23.9 | -0.2
COc1ccccc1C(=O)Oc1cc(N)n(S(=O)(=O)c2ccccc2)n1 | -1.9 | 15.5 | -4.3 | 4.4 | -0.6 | 2.5
COc1cccc(C(=O)Nc2ccc3c(c2)C(=O)N(C)C[C@@H](OC)[C@@H](C)CN[C@H](C)CO3)c1 | 2.2 | · | · | · | · | ·
COc1ccc2c3c(n(C)c2c1)[C@H](CO)N(Cc1ccc2c(c1)OCO2)CC31CCN(C(=O)c2ccc3c(c2)OCO3)CC1 | -1.8 | · | · | · | · | ·
O=C(O)COc1ccccc1/C=C1\C(=O)Nc2ccc(Br)cc21 | -3.1 | 18.5 | -9.0 | 35.5 | 17.4 | -0.5
O=C(Cc1cccnc1)N1CC(=O)N2[C@H](C1)[C@@H](c1ccc(C3=CCCCC3)cc1)[C@@H]2CO | 9.3 | · | · | · | · | ·
COc1ccc(CC(=O)Nc2nc(-c3ccc(F)c(F)c3)cs2)cc1 | 3.7 | -35.9 | 8.6 | 46.8 | -26.1 | -0.3
CC1CCN(c2ccccc2NC(=O)c2ccc(N3CCOCC3)c([N+](=O)[O-])c2)CC1 | -15.9 | 8.0 | -54.1* | -20.6 | 42.9 | 1.9
O=C(Cn1c2ccccc2c(=O)c2ccccc21)N/N=C/c1ccc(N2CCCC2)c([N+](=O)[O-])c1 | -8.0 | 0.6 | -0.6 | 64.6* | -9.3 | 1.0
C[C@@H]1CCCCO[C@H](CN(C)C)[C@H](C)CN([C@H](C)CO)C(=O)c2cc(NS(=O)(=O)c3cn(C)cn3)ccc2O1 | 9.6 | · | · | · | · | ·
CCN(c1ccccc1)S(=O)(=O)c1cc(C(=O)Nc2ccc(F)c(F)c2)ccc1F | · | -23.6 | 2.4 | 80.4* | 22.9 | -0.5
CO[C@@H]1CN(C)C(=O)c2ccc(NC(=O)Nc3ccccc3)cc2OC[C@H](C)N(C(=O)Nc2c(C)noc2C)C[C@H]1C | -2.1 | · | · | · | · | ·
O=C(NCCN1CCCC1)[C@H]1N[C@H]2c3ccc(C4=CCCCC4)c(=O)n3C[C@H]2[C@@H]1CO | -11.2 | · | · | · | · | ·
O=C(NCCCCCCNC(=O)OCc1ccccc1)OCc1ccccc1 | -6.7 | 1.3 | -10.7 | 4.0 | -11.3 | 0.2
Cc1ccc(NC(=S)Nc2cccc3cnccc23)cc1C | -70.1 | -143.5 | -18.9 | 25.8 | 36.3 | -1.7
CCCCOc1ccc(C)cc1CN(CCO)CCO | · | 13.6 | -14.6 | -17.8 | 3.0 | 0.9
C[C@@H]1CCCCO[C@H](CN(C)Cc2ccccc2)[C@H](C)CN([C@H](C)CO)C(=O)c2cc(NC(=O)c3ccccc3)ccc2O1 | 18.9 | · | · | · | · | ·
COc1ccc(NC(=O)c2ccc(Cl)c(S(=O)(=O)N3CCc4ccccc4C3)c2)cn1 | 34.6 | 16.2 | -11.5 | 85.6* | 15.4 | -2.1
SMILES | LGR2 antag | HIF-2a block | KKLEB tox | TWEAK-Fn14 inh | CF NFkB inh | hiPSC survival
COc1ccc(C(=O)c2ccc(Cl)c([N+](=O)[O-])c2)cc1 | 5.9 | 25.4 | -43.9 | 20.4 | 63.7* | -3.6
C[C@H]1CN([C@@H](C)CO)C(=O)c2cc(NS(=O)(=O)c3cn(C)cn3)ccc2O[C@@H]1CN(C)Cc1ccccc1 | 4.6 | · | · | · | · | ·
Cc1cc(-c2ccc(F)cc2)n2ncc(-c3ccccc3)c2n1 | 26.6 | -50.4 | -23.0 | 86.5* | -14.6 | -3.7
COc1ccc(NC(=O)c2nc3ccccc3s2)cc1 | 14.8 | -56.5 | -7.8 | 61.0* | -14.4 | -2.4
COc1ccc(CCNC(=O)N2c3ccccc3Sc3ccccc32)cc1 | · | 28.7 | -0.2 | 55.4* | 12.8 | -2.1
CC(C)(C)OC(=O)NCCCCCNC(=O)c1[nH]cnc1C(=O)Nc1ccc(Cl)cc1 | 13.9 | -0.2 | -45.3 | 62.0* | 25.5 | 2.1
COc1cc(C2Nc3ccccc3C(=O)N2c2ccc3c(c2)OCCO3)ccc1OCC(C)C (configuration not stated) | · | -83.8 | -21.1 | 67.2* | -9.0 | -3.9
N#CC1=C(N)Oc2cc(O)c(C=Nc3ccccc3)cc2C1c1ccccc1 (configuration not stated) | 2.7 | 30.7 | 15.8 | -6.8 | 41.4 | 0.9
Cc1nc2c(-c3ccc(F)cc3)cnn2c(N)c1-c1ccccc1 | 64.0* | 24.9 | -53.8* | 104.2* | -1.1 | -0.9
NS(=O)(=O)c1cccc(NC(=O)c2cc(=O)c3ccccc3o2)c1 | 0.4 | -32.2 | 3.6 | 2.9 | -2.0 | -0.8
O=C(OCc1ccccc1)N(CCCCN(CCCNCc1ccccc1)C(=O)OCc1ccccc1)CCCNCc1ccccc1 | 3.3 | 89.1* | -90.3* | 102.5* | 68.5* | -3.1
CC(=O)c1c(Nc2ccc3c(c2)OCCO3)oc(C)cc1=O | -78.3 | -49.9 | 4.7 | 69.9* | -21.9 | 1.9
O=C(Nc1nc2ccccc2[nH]1)c1ccc(Cl)cc1 | 57.4* | -54.1 | -30.1 | 69.5* | -17.5 | -0.8
Cc1ccc2nc3sc(C(=O)Nc4c(C)[nH]c(=O)[nH]c4=O)c(N)c3cc2c1 | -7.0 | -33.2 | -0.8 | 53.4* | 0.8 | -2.2
N#CCCN(C(=O)Nc1ccccc1)c1ccccc1 | · | -3.7 | 11.5 | -3.3 | -6.8 | -3.2
CO[C@@H]1CN(C)C(=O)c2ccc(NC(=O)c3ccccc3)cc2OC[C@H](C)N(C(C)=O)C[C@@H]1C | 9.9 | · | · | · | · | ·
COCC(=O)Nc1ccc2c(c1)OC[C@@H](C)N(Cc1ccccc1)C[C@@H](C)[C@H](OC)CN(C)C2=O | -8.4 | · | · | · | · | ·
O=C(Nc1cccc2c1CCCC2)c1cc([N+](=O)[O-])ccc1Cl | · | -16.0 | -24.3 | 51.0* | -17.4 | -0.6
Cn1cc(Cl)c(C(=O)Nc2nc3ccccc3s2)n1 | · | -185.7 | 10.0 | 57.1* | -34.0 | -1.4
Cc1nn(-c2ccccc2)c(C)c1NC(=O)COc1ccc(Br)cc1Cl | -21.4 | 10.8 | 6.0 | 78.2* | 7.3 | 5.3
O=C1c2ccccc2C(=O)N1CCN1CCCCC1 | -30.3 | 11.9 | -7.4 | -0.3 | 9.7 | -2.5
